# Tested on: Plasmodium falciparum NF54 gametocytes
# Assay: viability index relative to DMSO control (fraction); higher = less gametocyte killing
# Details: 12.5 µM, incubation time: 72 h
# In short: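 P. falciparum NF54 gametocytes of each stage (I–V), in serum-containing medium (0.50% gametocytemia, 1.25% hematocrit, 40 µl), were incubated with compound at 12.5 µM in 384-well plates for 72 hr at 37°C under low oxygen. Wells received 5 µl of 5 µM MitoTracker Red CMXRos for 20 min. Then 5 µl was moved into 40 µl of 500 nM dye in serum-free medium and imaged after 30 min (three fields). The viability index was the gametocyte particle count divided by the plate mean of DMSO wells.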
# [1] = gametocyte stage: Stage I viability index
# [2] = gametocyte stage: Stage II viability index
# [3] = gametocyte stage: Stage III viability index
# [4] = gametocyte stage: Stage IV viability index
# [5] = gametocyte stage: Stage V viability index
SMILES,viability index [1],viability index [2],viability index [3],viability index [4],viability index [5]
CCCc1c(CC)c(=N)c2ccccc2n1C,0.815,0.952,1.09,0.951,1.1
CC(C)CNC(=O)c1c(N)n(CCc2ccccc2F)c2nc3ccccc3nc12,0.0398,0.139,0.662,0.687,0.769
CCN(Cc1ccccc1)C1CCN(Cc2cc(Br)ccc2O)CC1,0.0376,0.132,0.573,0.617,0.659
O=C(Nc1ccc(CN2CCOCC2)cc1)c1ccc(-c2cc(Cl)ccc2Cl)o1,0.302,0.64,1.15,1.04,1.04
OC(CNC1CCCCC1)Cn1c2ccccc2c2ccccc21 (stereo not given),0.0354,0.0493,0.178,0.277,0.198
Cc1ccc(-c2cc3c(nn2)-c2ccccc2C3=O)cc1,0.61,0.871,0.74,0.897,1.05
COc1ccc(C(=O)C(CCC(CNC(C)(C)C)C(=O)c2ccc(OC)cc2)CNC(C)(C)C)cc1 (stereo not given),0.811,0.698,0.548,0.418,0.117
CCOC(=O)C1=CN(C)C=C(C(=O)OCC)C1c1cc(Br)c(OCC)c(OC)c1,0.042,0.0216,0.0421,0.161,0.117
CCn1c(CN2CCN(Cc3ccccc3)CC2)nc2cc(NC(=O)c3cccs3)ccc21,0.701,0.837,0.924,0.967,1.05
OC(CNC1CCCC1)Cn1c2ccccc2c2ccccc21 (stereo not given),0.0475,0.0783,0.181,0.286,0.22
N#Cc1nc(Cc2cccc3ccccc23)oc1N1CCN(C(c2ccccc2)c2ccccc2)CC1,1.12,0.93,1.23,0.968,1.16
Cc1ccc(-c2nc3ccccc3o2)cc1NCc1cc(Cc2ccccc2)ccc1O,0.0201,0.0666,0.389,0.513,0.792
Cc1nc2ccccc2c(O)c1CC=C(Cl)Cl,0.814,0.962,0.897,0.87,1.06
Cc1cc(Nc2ccc(OCc3ccccc3)cc2)nc2cc(O)ccc12,0.332,0.199,0.468,0.487,0.481
CN(C)CCCNCc1ccc(-c2ccc(F)c(Cl)c2)o1,0.202,0.376,0.376,0.339,0.104
COc1ccccc1CNC(=O)CCn1c(=O)[nH]c2ccsc2c1=O,0.477,0.712,1,0.805,0.769
CCCCc1c(C)nc2c(OC)cccc2c1O,1.07,0.942,1.03,0.954,1.1
CCC(C)NCC(O)(c1ccc(Cl)cc1)c1ccc(Cl)cc1 (stereo not given),0.0354,0.0657,0.378,0.584,0.615
Nc1ccc(-c2nc3cc(Cc4ccc5[nH]c(-c6ccc(N)cc6)nc5c4)ccc3[nH]2)cc1,0.0227,0.00833,0.0204,0.0127,0
COc1ccc2c(c1)C1(Nc3ccccc3-c3nc4ccccc4n31)C(=O)N2 (stereo not given),0.0265,0.00483,0.017,0.0608,0.033

SMILES,viability index [1],viability index [2],viability index [3],viability index [4],viability index [5]
CC(=O)NCCc1nc2ccccc2n1Cc1ccc(C(C)C)cc1,0.788,0.671,0.883,0.891,0.813
Cc1cccc(-n2ncc3c(=O)[nH]c(-n4nc(C)cc4NC(=O)c4cc5ccccc5o4)nc32)c1,0.466,0.473,0.792,0.9,0.791
COc1cccc(C2(C)Nc3ccccc3-c3nc4ccccc4n32)c1 (stereo not given),0.113,0.0986,0.198,0.465,0.154
Oc1c2c(nc3ccccc13)CCCC2,0.828,0.959,0.985,0.87,0.961
Cc1[nH]c(-c2ccc(F)cc2)cc1C(=O)NC1CCN(Cc2ccccc2)CC1,0.131,0.502,0.744,0.881,1.09
CCN(CC)c1ccc(NC(=O)c2cccs2)cc1,0.716,0.659,0.758,0.936,1.04
O=C(NC1CCN(Cc2ccccc2)CC1)c1cc(-c2cccnc2)nc2ccc(Cl)cc12,0.53,0.609,0.989,1.18,0.725
CCOc1ccc2c(c1)CN(Cc1ccc(Cl)cc1)CO2,0.0612,0.129,0.452,0.592,0.468
FC(F)(F)c1cccc(Nc2nc(-c3ccccc3)nc3ncccc23)c1,1.17,1.08,1.33,1.09,1.15
Oc1c(C(Nc2ccccn2)c2cccc(Oc3ccccc3)c2)ccc2cccnc12 (stereo not given),1.06,0.975,1.04,0.994,0.675
CCOc1ccc(N2C(N)=NC(N)=NC2(C)C)cc1,1.12,0.909,0.844,0.959,1.08
COc1cc2c(cc1OC)C1=NNC(=O)C1=NC(C)(C)C2,0.00884,0.0058,0.0707,0.109,0.011
O=C(NCC1Cc2cccc(-c3ccncc3)c2O1)c1csc2c1CCCC2 (stereo not given),1.09,1.09,0.945,1.04,1.11
CC(NCc1ccccc1)c1cc(Cl)ccc1O (stereo not given),0.0221,0.121,0.44,0.574,0.923
COc1ccc(CNC(=O)c2cc3c(=O)n4ccccc4nc3n(CCc3ccccc3)c2=N)cc1,0.254,0.499,0.826,0.946,1.01
Cc1cc(C)cc(Nc2cc(C)nc3nc(C(F)(F)F)nn23)c1,1.02,1.07,1.18,0.869,0.835
Cc1ccc2nc(C)cc(Nc3cccc(C(F)(F)F)c3)c2c1,0.325,0.504,0.803,0.829,0.857
CCOC(=O)c1cnc2ccc(OC)cc2c1NCc1ccccc1,0.309,0.535,0.991,0.835,0.87
Cc1ccc(CN2CCC(C(=O)Nc3ccc(-c4cc5ccccc5[nH]4)cc3)CC2)o1,0.00663,0.313,0.43,0.422,0.396
COCCNC(=O)c1ccc(OC2CCN(Cc3ccc(F)c(F)c3)CC2)c(Cl)c1,0.672,0.812,1.07,0.979,0.901

SMILES,viability index [1],viability index [2],viability index [3],viability index [4],viability index [5]
CC(C)(C)c1ccc(C(=O)Nc2nc3ccccc3s2)cc1,0.787,0.834,0.813,0.812,0.736
OC(CNCc1ccccc1)Cn1c2ccccc2c2ccccc21 (stereo not given),0.0629,0.0658,0.172,0.342,0.26
COc1nc(Nc2ccc(C(C)C)cc2)nc(OC)n1,1.18,0.871,0.965,1.06,0.967
COc1ccc(-c2cc3c(SCC(=O)Nc4cc(C(F)(F)F)ccc4Cl)nccn3n2)cc1,1.04,0.886,1.06,0.924,1.05
Clc1cc(Br)ccc1-c1ccc(CNCC2CCNCC2)o1,0.0166,0.0135,0.0099,0.0152,0.033
O=C(Nc1ccc(N2CCCCC2)c(Cl)c1)c1ccc(Br)o1,0.673,0.726,0.762,0.787,0.978
COC(=O)c1ccc(Cl)c2c1C1C=CCC1C(c1cccc3ccccc13)N2 (stereo not given),0.825,0.795,1.14,0.962,0.883
COc1ccc(C2c3ccc4ccccc4c3Oc3ncn(CCCn4ccnc4)c(=N)c32)cc1OC (stereo not given),0.0122,0.231,0.441,0.547,0.429
CCCCC(O)(c1ccc(Cl)cc1)C(CN1CCOCC1)c1ccc(Cl)cc1 (stereo not given),0.941,0.896,0.871,0.763,0.701
CCN(CC)CCNc1ncnc2c1[nH]c1ccc(Br)cc12,0.0398,0.36,0.635,0.641,0.396
O=C(O)C1Cc2c([nH]c3ccccc23)C(c2ccc(Cl)cc2Cl)N1 (stereo not given),1.04,0.891,1.08,1.05,0.967
Cc1sc(NC(=O)c2ccccc2)c(C(c2cccs2)N2CCN(c3ccccc3)CC2)c1C (stereo not given),1,0.74,0.905,0.753,0.545
COCCN(C(=O)Cc1cccs1)C(C(=O)NCc1ccc(OC)cc1)c1ccc(C(C)C)cc1 (stereo not given),0.846,0.801,1.18,1.11,0.967
CCOc1cc2c(cc1OCC)C(c1cc(C)c(O)c(C)c1)NCC2 (stereo not given),0.0111,0.123,0.642,0.851,0.78
CCCC(c1nnnn1C1CCCCC1)N1CCN(C(=O)c2ccco2)CC1 (stereo not given),1.04,0.976,1.01,1.02,1.16
CC1CC(C)CN(C(=O)c2ccc(Cl)cc2Cl)C1 (stereo not given),0.95,0.871,0.962,0.951,1.01
COc1cc2cc(C(=O)Nc3ccccc3)c(N)nc2cc1OC,0.0265,0.434,0.727,0.86,0.758
CN1c2ccccc2N(C)C1c1ccc2c(c1)OCO2,0.952,0.862,1.05,0.964,1.03
COc1ccc(C(C)=O)cc1N1C(=O)C2C(C1=O)C1(c3ccccc3)C(=O)C2(c2ccccc2)C(c2ccc(C)cc2)=C1c1ccc(C)cc1 (stereo not given),1.04,0.933,1.01,0.824,0.923
COc1cccc(Cn2c(Oc3ccccc3)nc3c2c(=O)n(C)c(=O)n3C)c1,0.892,0.853,0.993,1.06,1.16
